# Experimental data reported in PubChem BioAssay (NCATS).
# Results filed as inconclusive are left out. Calls of active or inactive are those of the source. The call rests on the fitted dose curve; in most records, active means well fitted cell-killing curve with a large enough effect; inconclusive means small, poorly fitted or top-dose-only effect; inactive means no such curve, though single readings can be large or run the other way.
# Assay: qHTS of pediatric cancer cell lines to identify multiple opportunities for drug repurposing: Primary screen for A673 cells (AID 1347092); further: nearly all actives have a fitted effect of over 45% in size
# Conditions: A673 Ewing sarcoma viability, CellTiter-Glo ATP luminescence, 48 h; series mostly up to 46 µM; activity change, negative = cytotoxic: at the top concentration
# Excerpt: Drug repurposing or repositioning has been offered as a strategy for drug development in oncology programs. This approach has special potential for childhood cancers and other rare or orphan diseases, where the expected return on new drug development has been a disincentive to pharmaceuticals. […] In this project we exploit the poly-pharmacology of drugs to discover new indications via phenotypic screening of a panel of 19 well-characterized cell lines derived from solid tumors seen in children and adolescents. The goal is to identify approved drugs with previously unrecognized anticancer properties that has the potential to reveal new mechanisms and biological processes involved in carcinogenesis or drug resistance. We employed a titration-based paradigm (quantitative high-throughput screening or qHTS), where all compounds were tested at multiple concentrations for their effect on cell viability. Concentration-response curves (CRCs) were derived directly from the primary screen, and both potency and efficacy values were used to identify compounds with robust bioactivity profiles. We screened the NIH Chemical Genomics Center (NCGC) Pharmaceutical Collection (NPC) and Mechanism Interrogation Plate (MIPE) small molecule collections of approved and investigational compounds against these cell lines; and measured metabolically active cells after 48 hours of compound treatment as a proxy for cell viability. […] Assay Submitter: Nathalia J. Martinez, National Center for Advancing Translational Sciences, National Institutes of Health, Rockville, MD, USA; email: natalia.martinez@nih.gov. Shen, M et al. Quantitative high-throughput phenotypic screening of pediatric cancer cell lines identifies multiple opportunities for drug repurposing. Oncotarget 2017 Dec 19;9(4):4758-4772. PMID 29435139.
# The cells were obtained from University of North Carolina (UNC), Pediatric Preclinical Testing Program (PPT), and Coriell Institute (CI). qHTS cell viability assay: Cells were assayed in growth media at a density of 500-1,000 cells/well. Five microliters of cells were dispensed into 1,536-well, white, solid-bottom, TC-treated plates (Greiner Bio One) using a multidrop dispenser and incubated at 37 degrees C, 5% CO2, under a humidified atmosphere for 5 hours. Twenty-three nanoliters of compounds and controls (neutral control DMSO or positive control bortezomib at final concentration of 2.3 uM) were subsequently transferred by Kalypsys pintool. For primary screens, the MIPE collection was tested at 11-point dilutions (final concentrations range from 0.78 nM to 46 µM) and the NPC collection at 8-point dilutions (final concentrations range from 0.59 nM to 46 µM). Compounds tested in follow-up screens were assayed at 11-point dilutions. Cells were incubated for 48 hours, followed by addition of 3 uL of CellTiter-Glo (Promega). After a 15min incubation at room temperature, samples were analyzed for luminescence intensity using a ViewLux High-throughput CCD imager equipped with clear filters.
# On the % scale 0 is the no-effect control and ±100 the full control effect; potency means the concentration at half of the fitted maximal effect.
Structure (SMILES),"activity change, negative = cytotoxic",Potency
C=C1C[C@H]2[C@@H]3C=C(C)C4=CC(=O)CC[C@]4(C)[C@H]3CC[C@]2(C)[C@@]1(OC(C)=O)C(C)=O,-12.6% (inactive),
NCCCC[C@H](N[C@@H](CCc1ccccc1)C(=O)O)C(=O)N1CCC[C@H]1C(=O)O,17.9% (inactive),
CN1CCC[C@@H]1c1cccnc1,-2.03% (inactive),
COc1cc(C=C2CCC/C(=C\c3ccc(O)c(OC)c3)C2=O)ccc1O,,0.266 µM (active)
CCN(CC)C(=O)N1CCN(C)CC1,-4.94% (inactive),
CC(=O)OCC(=O)[C@@]12N=C(C)O[C@@H]1C[C@H]1[C@@H]3CCC4=CC(=O)C=C[C@]4(C)[C@H]3[C@@H](O)C[C@@]12C,-0.921% (inactive),
OC[C@@H](O)[C@@H](O[C@@H]1O[C@H](CO)[C@H](O)[C@H](O)[C@H]1O)[C@H](O)[C@@H](O)CO,0.619% (inactive),
O=C(OCC(O)CO)c1ccccc1Nc1ccnc2cc(Cl)ccc12 (stereo not given),-12.3% (inactive),
OC[C@H]1O[C@H](O[C@]2(CCl)O[C@H](CCl)[C@@H](O)[C@@H]2O)[C@H](O)[C@@H](O)[C@H]1Cl,4% (inactive),
CC[N+](CC)(CCNC(=O)C(=O)NCC[N+](CC)(CC)Cc1ccccc1Cl)Cc1ccccc1Cl,8.45% (inactive),
C[C@]12CC[C@H]3[C@@H](CCC4=CC(=O)CC[C@@]43C)[C@@H]1CC[C@@H]2C(=O)CO,-13.2% (inactive),
COc1ccc(CN2CCN(C(c3ccc(F)cc3)c3ccc(F)cc3)CC2)c(OC)c1OC,,21.1 µM (active)
Cc1nc2n(c(=O)c1CCN1CCC(c3noc4cc(F)ccc34)CC1)CCC[C@H]2O,-1.21% [at 16.1 µM] (inactive),
O=C(COc1ccc(Cl)cc1)N1CCN(Cc2ccc3c(c2)OCO3)CC1,-6.91% (inactive),
Cc1c(F)c(N2CCNC(C)C2)cc2c1c(=O)c(C(=O)O)cn2C1CC1 (stereo not given),7.94% (inactive),
CCCCOc1ccc(OCCCN2CCOCC2)cc1,-3.86% (inactive),
CCN(CC)CCOC(=O)C(c1ccccc1)C1CCCCC1 (stereo not given),-25.4% (inactive),
COc1cc(/C=C/C(=O)O[C@H]2CC[C@]34C[C@]35CC[C@]3(C)[C@@H]([C@H](C)CCC=C(C)C)CC[C@@]3(C)[C@@H]5CC[C@H]4C2(C)C)ccc1O,-3.2% (inactive),
CC1=C(C(=O)O)N2C(=O)[C@@H](NC(=O)[C@H](N)c3ccc(O)cc3)[C@H]2SC1,7.19% (inactive),
Nc1ccc(C(=O)O)cc1,1.61% (inactive),

Structure (SMILES),"activity change, negative = cytotoxic",Potency
CN1[C@@H]2CC[C@H]1CC(OC(=O)c1c[nH]c3ccccc13)C2 (stereo not given in full),-3.97% (inactive),
CCOC(=O)c1cccc(N)c1,2.89% (inactive),
CC(C)(C)NC(=O)[C@@H]1CN(Cc2cccnc2)CCN1C[C@@H](O)C[C@@H](Cc1ccccc1)C(=O)N[C@H]1c2ccccc2C[C@H]1O,-13.3% (inactive),
OCc1ccccc1O,-6.09% (inactive),
CC(C)(CO)[C@@H](O)C(=O)NCCCO,6.66% (inactive),
CCCCCCC[N+](CC)(CC)CCCCc1ccc(Cl)cc1,,3.35 µM (active)
C[C@@H]1C[C@H]2[C@@H]3C[C@H](F)C4=CC(=O)C(Cl)=C[C@]4(C)[C@@]3(F)[C@@H](O)C[C@]2(C)[C@@]1(O)C(=O)CO,-22.5% (inactive),
CN(C(=O)CN(CCO)CC(=O)N(C)C(C)(C)Cc1ccccc1)C(C)(C)Cc1ccccc1,-25.7% (inactive),
CC1(C)OC[C@@H](COC(=O)CCc2ccc(OC[C@@H](O)CNCCNC(=O)N3CCOCC3)cc2)O1,6.37% (inactive),
OC(CCN1CCCCC1)(c1ccccc1)c1ccccc1,-17.9% (inactive),
C[n+]1c2cc(N)ccc2cc2ccc(N)cc21 (tested in a mixture with another compound),,5.31 µM (active)
CN(C)C(=S)SC(=S)N(C)C,,0.668 µM (active)
O=c1[nH]c(=O)n([C@H]2C[C@H](O)[C@@H](CO)O2)cc1C(F)(F)F,,1.68 µM (active)
CC(O)(P(=O)(O)O)P(=O)(O)O,-8.87% (inactive),
CCN1CCN(c2cc3c(cc2F)c(=O)c(C(=O)O)cn3C2CC2)CC1,8.01% (inactive),
Cc1cccc(C)c1NC(=O)CN1CCN(CCCC(c2ccc(F)cc2)c2ccc(F)cc2)CC1,12.6% (inactive),
CCOC(=O)n1ccn(C)c1=S,-16.6% (inactive),
NC[C@H]1O[C@H](O[C@H]2[C@H](O)[C@@H](O[C@H]3O[C@H](CO)[C@@H](O)[C@H](N)[C@H]3O)[C@H](N)C[C@@H]2N)[C@H](N)[C@@H](O)[C@@H]1O,-15.7% [at 16.1 µM] (inactive),
C[C@H](CCC(=O)O)[C@H]1CC[C@H]2[C@@H]3C(=O)C[C@@H]4CC(=O)CC[C@]4(C)[C@H]3CC(=O)[C@]12C,20.1% (inactive),
O=C(Nc1ccc(Cl)c(Cl)c1)C1CC1,-25.6% (inactive),
